Measured values from PubChem BioAssay.
A number with no mark means an inactive call. Active and inactive are the calls of the source.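 Rule for the calls, unless noted: active = mean inhibition over 43.08%, the solvent-only control mean plus 3 SD; inactive = the rest.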

Key:
[1] = molecular target: Nuclear receptor coactivator 3 (Homo sapiens) (UniProt Q9Y6Q9); assay: SRC3 coactivator transcriptional activity inhibitors, confirmation, cell-based, luminescence, quadruplicate (AID 588792); details: HEK293 GAL4-SRC3 luciferase reporter, at 3.6 µM, hits give high values;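 note: 0% = DMSO treated cells and 100% = gossypol at 36 µM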
Nuclear receptor coactivator 3 (Homo sapiens), sequence (Q9Y6Q9 whole entry, looked up, the tested form may be a part): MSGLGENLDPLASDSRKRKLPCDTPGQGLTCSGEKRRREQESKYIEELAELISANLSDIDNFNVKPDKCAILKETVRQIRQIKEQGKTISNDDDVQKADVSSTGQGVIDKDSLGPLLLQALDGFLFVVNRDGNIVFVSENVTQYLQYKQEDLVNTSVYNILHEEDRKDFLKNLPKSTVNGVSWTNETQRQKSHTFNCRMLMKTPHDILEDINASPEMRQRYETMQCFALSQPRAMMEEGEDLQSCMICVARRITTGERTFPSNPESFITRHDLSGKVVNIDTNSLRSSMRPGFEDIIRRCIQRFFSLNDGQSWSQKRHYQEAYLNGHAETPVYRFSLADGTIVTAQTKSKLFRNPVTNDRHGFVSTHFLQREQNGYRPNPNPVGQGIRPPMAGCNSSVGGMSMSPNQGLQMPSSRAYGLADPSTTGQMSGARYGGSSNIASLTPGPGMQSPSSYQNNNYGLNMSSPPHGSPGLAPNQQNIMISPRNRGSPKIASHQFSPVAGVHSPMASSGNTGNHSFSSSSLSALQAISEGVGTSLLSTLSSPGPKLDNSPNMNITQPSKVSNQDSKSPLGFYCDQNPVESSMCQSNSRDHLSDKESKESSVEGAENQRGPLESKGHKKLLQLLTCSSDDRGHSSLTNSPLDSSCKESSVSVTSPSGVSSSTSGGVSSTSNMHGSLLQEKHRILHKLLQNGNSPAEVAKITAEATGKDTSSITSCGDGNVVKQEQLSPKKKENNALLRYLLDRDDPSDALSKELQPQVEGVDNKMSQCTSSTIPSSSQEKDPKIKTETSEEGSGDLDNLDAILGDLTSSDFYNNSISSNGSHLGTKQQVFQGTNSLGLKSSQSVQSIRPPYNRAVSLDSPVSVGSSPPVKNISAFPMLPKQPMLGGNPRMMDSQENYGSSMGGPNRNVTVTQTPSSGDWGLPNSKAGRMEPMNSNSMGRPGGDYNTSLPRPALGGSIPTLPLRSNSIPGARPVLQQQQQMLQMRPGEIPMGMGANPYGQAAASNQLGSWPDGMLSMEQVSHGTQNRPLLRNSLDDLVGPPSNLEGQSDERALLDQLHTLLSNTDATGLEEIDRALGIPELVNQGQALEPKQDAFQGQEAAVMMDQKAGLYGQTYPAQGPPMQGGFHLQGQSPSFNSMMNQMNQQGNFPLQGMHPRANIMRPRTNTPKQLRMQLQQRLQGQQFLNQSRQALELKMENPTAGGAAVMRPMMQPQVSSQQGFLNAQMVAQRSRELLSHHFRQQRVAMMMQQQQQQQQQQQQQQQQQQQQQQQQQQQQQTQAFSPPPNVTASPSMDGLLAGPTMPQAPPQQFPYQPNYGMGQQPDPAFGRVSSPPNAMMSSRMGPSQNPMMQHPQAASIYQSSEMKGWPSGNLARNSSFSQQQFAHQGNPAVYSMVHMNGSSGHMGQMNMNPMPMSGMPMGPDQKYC

[2] = tested on: transactivating tegument protein VP16 (Human herpesvirus 1), Gal4-VP16 luciferase reporter; assay: VP16 transactivation inhibitors, counter-screen for SRC3 inhibitor project, cell-based, luminescence, high throughput (AID 588794; in the data active = inhibition above about 30%); details: mammalian cells, VP16-driven luciferase reporter luminescence; at 3.6 µM; hits give high values
[3] = molecular target: Nuclear receptor coactivator 1 (Homo sapiens) (UniProt Q15788); assay: SRC1 coactivator transcriptional activity inhibitors, confirmation, cell-based, luminescence, quadruplicate (AID 588820;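 active = mean inhibition above 46.68%, the untreated control wells mean plus 3 SD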;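 note: 0% = DMSO wells and 100% = gossypol 36 µM treated wells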); details: HEK293 GAL4-SRC1 luciferase reporter, at 3.6 µM, hits give high values
Nuclear receptor coactivator 1 (Homo sapiens), sequence (Q15788 whole entry, looked up, the tested form may be a part): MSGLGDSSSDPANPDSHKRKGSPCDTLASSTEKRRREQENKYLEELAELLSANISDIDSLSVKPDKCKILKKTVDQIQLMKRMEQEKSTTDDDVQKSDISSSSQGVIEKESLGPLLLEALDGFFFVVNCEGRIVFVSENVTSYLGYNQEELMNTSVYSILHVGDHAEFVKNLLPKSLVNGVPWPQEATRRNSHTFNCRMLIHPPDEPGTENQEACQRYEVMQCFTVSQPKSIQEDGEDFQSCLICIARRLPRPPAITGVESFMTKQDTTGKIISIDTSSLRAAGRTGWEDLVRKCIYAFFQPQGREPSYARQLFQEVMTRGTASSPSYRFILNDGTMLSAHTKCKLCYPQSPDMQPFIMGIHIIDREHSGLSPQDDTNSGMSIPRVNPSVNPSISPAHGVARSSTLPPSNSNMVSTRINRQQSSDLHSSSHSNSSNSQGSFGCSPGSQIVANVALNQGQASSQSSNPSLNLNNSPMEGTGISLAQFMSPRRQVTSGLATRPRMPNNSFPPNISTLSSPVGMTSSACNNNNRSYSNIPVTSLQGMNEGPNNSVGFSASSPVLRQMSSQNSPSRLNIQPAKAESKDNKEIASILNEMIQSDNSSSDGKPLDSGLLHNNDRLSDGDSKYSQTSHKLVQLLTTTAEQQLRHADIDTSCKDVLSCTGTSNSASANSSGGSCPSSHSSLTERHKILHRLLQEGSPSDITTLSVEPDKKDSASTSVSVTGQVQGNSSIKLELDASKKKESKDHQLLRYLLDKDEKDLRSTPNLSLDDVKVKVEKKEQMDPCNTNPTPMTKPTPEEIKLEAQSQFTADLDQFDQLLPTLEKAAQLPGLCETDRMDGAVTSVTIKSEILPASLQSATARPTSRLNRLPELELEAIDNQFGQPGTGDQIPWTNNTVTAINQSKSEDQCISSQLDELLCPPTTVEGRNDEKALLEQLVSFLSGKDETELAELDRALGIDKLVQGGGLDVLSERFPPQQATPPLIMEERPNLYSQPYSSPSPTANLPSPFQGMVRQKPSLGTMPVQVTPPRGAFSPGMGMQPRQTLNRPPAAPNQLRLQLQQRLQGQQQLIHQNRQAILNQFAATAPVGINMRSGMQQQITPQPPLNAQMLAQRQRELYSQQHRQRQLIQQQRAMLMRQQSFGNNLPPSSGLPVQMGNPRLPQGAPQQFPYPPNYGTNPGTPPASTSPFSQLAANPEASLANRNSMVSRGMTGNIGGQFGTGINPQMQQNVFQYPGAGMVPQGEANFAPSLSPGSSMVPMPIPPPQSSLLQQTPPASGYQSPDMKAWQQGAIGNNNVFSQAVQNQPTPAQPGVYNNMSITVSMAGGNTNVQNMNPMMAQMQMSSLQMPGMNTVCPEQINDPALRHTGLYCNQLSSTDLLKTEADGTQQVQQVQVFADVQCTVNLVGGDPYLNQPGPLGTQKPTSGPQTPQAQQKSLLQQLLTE

[4] = VP16 transactivation inhibitors, counter-screen for SRC1 inhibitor project, cell-based, luminescence, high throughput (AID 588824; in the data active = inhibition above about 25%); details: cell-based VP16 transactivation luciferase luminescence; at 3.6 µM; hits give high values
[5] = tested on: transactivating tegument protein VP16 (Human herpesvirus 1); assay: VP16 transactivation reporter inhibitors, counter-screen for SRC2 inhibitor project, cell-based, luminescence, single concentration (AID 652007; in the data active = inhibition above about 36%); details: cell-based VP16 transactivation luciferase reporter, at 8.9 µM, hits give high values
[6] = molecular target: Nuclear receptor coactivator 2 (Homo sapiens) (UniProt Q15596); assay: SRC2 coactivator transcriptional activity inhibitors, confirmation, cell-based, luminescence, HEK293, triplicate (AID 652008;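 active = mean inhibition above 46.5%, the solvent-only control mean plus 3 SD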;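 note: 0% = DMSO-treated cells and 100% = Gossypol at 36 µM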); details: HEK293 GAL4-SRC2 luciferase reporter, at 8.9 µM, hits give high values
Nuclear receptor coactivator 2 (Homo sapiens), sequence (Q15596 whole entry, looked up, the tested form may be a part): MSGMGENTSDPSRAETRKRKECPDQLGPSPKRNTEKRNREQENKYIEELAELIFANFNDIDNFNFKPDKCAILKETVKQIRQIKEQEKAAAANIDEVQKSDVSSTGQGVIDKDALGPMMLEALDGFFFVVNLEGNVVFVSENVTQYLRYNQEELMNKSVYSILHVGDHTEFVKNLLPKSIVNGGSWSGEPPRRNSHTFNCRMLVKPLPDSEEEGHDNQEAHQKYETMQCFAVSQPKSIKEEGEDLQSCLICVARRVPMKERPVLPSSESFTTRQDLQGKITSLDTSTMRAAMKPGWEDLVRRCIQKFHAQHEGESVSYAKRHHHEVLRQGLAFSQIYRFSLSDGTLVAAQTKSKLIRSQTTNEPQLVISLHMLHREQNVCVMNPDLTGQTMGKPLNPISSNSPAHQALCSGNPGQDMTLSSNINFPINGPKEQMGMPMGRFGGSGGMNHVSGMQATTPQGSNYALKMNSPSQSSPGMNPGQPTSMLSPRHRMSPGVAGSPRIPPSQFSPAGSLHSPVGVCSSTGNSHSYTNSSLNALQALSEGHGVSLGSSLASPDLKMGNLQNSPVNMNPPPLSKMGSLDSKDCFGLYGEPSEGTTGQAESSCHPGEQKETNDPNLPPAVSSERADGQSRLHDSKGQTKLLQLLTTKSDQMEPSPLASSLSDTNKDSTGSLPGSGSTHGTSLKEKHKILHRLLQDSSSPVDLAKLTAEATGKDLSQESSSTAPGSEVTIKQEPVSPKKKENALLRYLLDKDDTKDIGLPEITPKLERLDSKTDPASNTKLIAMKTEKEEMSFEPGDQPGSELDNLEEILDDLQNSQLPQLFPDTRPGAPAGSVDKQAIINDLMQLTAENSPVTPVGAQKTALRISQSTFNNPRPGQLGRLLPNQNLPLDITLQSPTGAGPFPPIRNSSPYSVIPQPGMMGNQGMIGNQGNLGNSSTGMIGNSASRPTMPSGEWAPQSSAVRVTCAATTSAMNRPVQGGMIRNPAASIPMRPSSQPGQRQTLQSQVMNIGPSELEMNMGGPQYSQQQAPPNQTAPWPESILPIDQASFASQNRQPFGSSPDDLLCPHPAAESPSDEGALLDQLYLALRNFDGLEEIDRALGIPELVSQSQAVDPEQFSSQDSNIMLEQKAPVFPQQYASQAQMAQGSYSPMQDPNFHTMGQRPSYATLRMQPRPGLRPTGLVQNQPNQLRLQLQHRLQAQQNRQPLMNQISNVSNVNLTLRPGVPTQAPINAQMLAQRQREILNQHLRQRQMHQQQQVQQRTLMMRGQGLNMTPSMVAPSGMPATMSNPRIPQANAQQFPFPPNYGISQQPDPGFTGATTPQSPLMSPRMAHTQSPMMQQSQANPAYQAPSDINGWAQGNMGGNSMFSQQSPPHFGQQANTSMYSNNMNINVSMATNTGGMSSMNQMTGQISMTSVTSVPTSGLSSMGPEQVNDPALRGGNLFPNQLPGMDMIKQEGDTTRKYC

| SMILES | inhibition [1] | inhibition [2] | inhibition [3] | inhibition [4] | inhibition [5] | inhibition [6] |
| --- | --- | --- | --- | --- | --- | --- |
| O=C(CCl)NC(Cc1ccccc1)c1ccccc1 (centres undefined) | 52.5% (active) | 14.2% | 24.6% | 6.41% | 32.8% | 47.5% (active) |
| OCCCNc1ncnc2scc(-c3ccc(Cl)cc3)c12 | 62.6% (active) | 47.1% (active) | 62.6% (active) | 39.2% (active) | 5.28% | 46.5% (active) |
| CCCN1C=CC(=C2C(=O)c3ccccc3C2=O)C=C1 | 65.4% (active) | 51.3% (active) | -14.4% | 38% (active) | 80.3% (active) | 91.3% (active) |
| Cc1nc2c(-c3ccc(Cl)cc3)cnn2c(N)c1-c1ccc(F)cc1 | 38% | 24.5% | -12% | -6.2% | 2.27% | 53.7% (active) |
| O=C(Nc1ccccc1Oc1ccccc1)c1cc([N+](=O)[O-])ccc1Cl | 52.5% (active) | 24.8% | 24.8% | 33.9% (active) | 21.9% | 50.4% (active) |
| CC(=O)c1ccc(-n2c(C)c(C(C)=O)c3cc(O)ccc32)cc1 | 63% (active) | 45.6% (active) | 45.9% | 46.7% (active) | 2.74% | 54.7% (active) |
| COc1ccc(C2=Nn3c(nnc3-c3ccncc3)SC2)cc1 | 65.2% (active) | 48.6% (active) | 57.8% (active) | 37% (active) | 12.8% | 39.8% |
| COc1ccc(N(C(=O)CCl)C(C(=O)NC2CCCCC2)c2cccnc2)cc1 (centres undefined) | 75.7% (active) | 56.5% (active) | 38.8% | 51.5% (active) | 68.8% (active) | 69% (active) |
| COc1ccc(-c2[nH]ncc2-c2ccc3c(c2)OCCO3)c(O)c1 | 74.4% (active) | 58.3% (active) | 72% (active) | 59.5% (active) | 11.7% | 47.5% (active) |
| Cc1nc2sc(C(N)=O)c(N)c2c2c1CCCC2 | 79.4% (active) | 47.5% (active) | 69% (active) | 51% (active) | 6.77% | 61.5% (active) |
| CCOC(=O)c1cccc2c1-c1ccccc1/C2=N/O | 39.8% | 23.7% | 46.5% | 23.2% | -10.8% | 24.9% |
| Brc1ccc2ncnc(Nc3ccc(N4CCOCC4)cc3)c2c1 | 57.9% (active) | 31.9% (active) | 59.7% (active) | 35.3% (active) | -2.24% | 39.9% |
| COc1cccc(N(C(=O)CCl)C(C(=O)NCCc2ccccc2)c2cccs2)c1 (centres undefined) | 60.3% (active) | 36% (active) | 24.3% | 34% (active) | 27.8% | 63.3% (active) |
| C=CCn1c(C)cc(C(=O)COc2ccc(C)nc2[N+](=O)[O-])c1C | 33.7% | -8.11% | 9.64% | -12.6% | -4.94% | 65.9% (active) |
| Nc1ccc(-c2nc3c(Cl)cc(N)cc3[nH]2)cc1 | 18.7% | -18.4% | -18.9% | -17.4% | 28.1% | 71.7% (active) |
| O=C1CCCCC1Sc1nnc(-c2ccc3c(c2)OCO3)o1 (centres undefined) | -5.91% | -22.1% | -129% | -49.6% | 34% | 53.1% (active) |
| Cc1ccc(/C=C2\SC(=S)N(CCCC(=O)NC3CCCC3)C2=O)cc1 | 55.2% (active) | 14.5% | 41.5% | 14.4% | 79.5% (active) | 89.4% (active) |
| O=c1c2ccccc2cnn1-c1nc2ccccc2[nH]1 | 57.4% (active) | 50.6% (active) | 22.3% | 41.9% (active) | 76.6% (active) | 84.9% (active) |
| CS(=O)(=O)Nc1ccc(-c2cnc3cccnn23)cc1 | 67.9% (active) | 41.6% (active) | 57.5% (active) | 51.7% (active) | -12.1% | 45.8% |
| CN1CCN(c2ccc(NC(=O)N3CCc4ccccc43)cc2)CC1 | 32.5% | 13.4% | -43.7% | -20.3% | -18.3% | 53.1% (active) |

| SMILES | inhibition [1] | inhibition [2] | inhibition [3] | inhibition [4] | inhibition [5] | inhibition [6] |
| --- | --- | --- | --- | --- | --- | --- |
| O=C(/C=C/c1ccccc1)CC(O)(c1ccccc1)C(F)(F)F (centres undefined) | 38.5% | 31% (active) | 12.9% | 45.9% (active) | 21.8% | 32.7% |
| Cc1ccc(-c2csc(=Nc3cccnc3)n2CCCn2ccnc2)cc1C | 71% (active) | 51.5% (active) | 66.7% (active) | 45.6% (active) | -0.44% | 56.8% (active) |
| Nc1ncnc(N2CCc3ccccc32)c1[N+](=O)[O-] | 85.4% (active) | 61.3% (active) | 75.9% (active) | 61.2% (active) | 9.34% | 55.2% (active) |
| O=C(NC1CCCCC1)C(c1cccnc1)N(C(=O)CCl)c1cccc(Cl)c1 (centres undefined) | 61.6% (active) | 26.8% | 33.4% | 17.5% | 39.6% (active) | 56.3% (active) |
| Cn1c(/C=C/c2cccc([N+](=O)[O-])c2)c([N+](=O)[O-])c(=O)n(C)c1=O | 37.6% | 41.4% (active) | 32.5% | 40.8% (active) | 7.43% | 25.7% |
| COc1ccc(-c2cc3nc(C)n(N)c(=O)c3s2)cc1 | 57.6% (active) | 41.7% (active) | 19.4% | 39.4% (active) | 72% (active) | 83.8% (active) |
| Cc1cc(C(=O)COC(=O)c2cccnc2Cl)c(C)n1CC1CCCO1 (centres undefined) | 19.6% | 27.6% | -18.2% | -20.1% | 6.65% | 56.6% (active) |
| Cc1ccc(C)c(N2CCN(C(=O)CCS(=O)(=O)c3ccc4c(c3)NC(=O)CO4)CC2)c1 | -1.43% | 16.3% | -0.57% | 17.9% | 3.15% | 15.3% |
| O=C1C=CC(=C(c2ccc(O)cc2)c2ccc(O)cc2)C=C1 | 71.2% (active) | 47.5% (active) | 54% (active) | 46.8% (active) | 26.8% | 27.1% |
| c1cc2[nH]snc2c2nc(C3CC3)nc12 | 63.9% (active) | 18.3% | 53.3% (active) | 23.3% | -12.6% | 19% |
| O=C(N/N=C/c1cc(Br)ccc1O)C(c1ccncc1)N1CCOCC1 (centres undefined) | 19.3% | 20.1% | 19.4% | 10.6% | 11.5% | 10.1% |
| Cc1cc(Sc2nnc(/N=C/N(C)C)s2)c2ccccc2n1 | 9.12% | 40.5% (active) | 2.4% | 33.8% (active) | -8.53% | 24.6% |
| c1cc2c(cc1C1=NNC(=NC3CC3)SC1)OCCO2 | 52.8% (active) | 46.4% (active) | 15.5% | 38% (active) | 59.7% (active) | 79.5% (active) |
| Clc1ccc(-c2csc(=Nc3cccnc3)n2CCCn2ccnc2)cc1Cl | 53.9% (active) | 35.4% (active) | 49.7% (active) | 39% (active) | 15.6% | 63.7% (active) |
| COc1cncc(-c2cnc3sc(NCCc4ccccn4)nn23)c1 | 56.8% (active) | 33.6% (active) | 48.4% (active) | 30.6% (active) | 3.51% | 50.2% (active) |
| COc1ccc(/C=C/C(=O)Nc2ccccc2C(=O)O)cc1OC | -1.26% | -3.34% | -73.2% | -29.6% | 26.9% | 37.8% |
| Cc1c([N+](=O)[O-])c2ccc(O)cc2n1-c1ccccc1 | 53.5% (active) | 31.6% (active) | 55.4% (active) | 30.1% (active) | 2.8% | 35.8% |
| COCCn1c(C)cc(C(=O)CSc2nnnn2C2CCCC2)c1C | -7.91% | -5.21% | -99.2% | -66.8% | -19.6% | 51.9% (active) |
| S=C(c1ccc(-c2ccccc2)cc1)N1CCOCC1 | 9.3% | 4.1% | 33.3% | -6.87% | 10.2% | 79.1% (active) |
